Results from PubChem BioAssay (EPA / NIEHS).
Activity calls are given as the source filed them. Rule for the calls: active = hit-call score of the fitted dose curve at least 0.9, where 1 is the maximum; inactive = score below 0.9.

Assay: ATG_NFI_CIS: Attagene CIS-FACTORIAL HepG2 Assay for human Nuclear Factor I (NFI) (AID 2282989)
Settings: HepG2 cis-regulatory reporter, NFI response element transcription; actives raise or lower the signal
Description: ATG_CIS is a cell-based, multiplexed-readout assay that uses HepG2, a human liver cell line, with measurements taken at 24 hours after chemical dosing in a 24-well plate.ATG_NFI_CIS is one of 52 assay component(s) measured or calculated from the ATG_CIS assay. It is designed to make measurements of mRNA induction, a form of inducible reporter, as detected with fluorescence intensity signals by Reverse transcription polymerase chain reaction (RT-PCR) and Capillary electrophoresis technology.Data from the assay component ATG_NFI_CIS was analyzed into 1 assay endpoint. This assay endpoint, ATG_NFI_CIS, was analyzed with bidirectional fitting relative to DMSO as the negative control and baseline of activity. Using a type of inducible reporter, measures of mRNA for gain or loss-of-signal activity can be used to understand the reporter gene at the transcription factor-level as they relate to the gene NFIA. Furthermore, this assay endpoint can be referred to as a primary readout, because this assay has produced multiple assay endpoints where this one serves a reporter gene function. To generalize the intended target to other relatable targets, this assay endpoint is annotated to the dna binding intended target family, where the subfamily is nuclear factor I.
Human liver HepG2 cells are transiently transfected with multiple reporter transcription units (MRTUs) in 6-well plates using FuGene 6 reagent (Roche; 3 ml FuGene/1 mg DNA). The MRTU constructs are regulated by a cis-regulating element (promoter). […] A major difference between the CIS and TRANS system is that in CIS activities of endogenous TFs are measured, whereas the TRANS assay evaluates changes in activities of exogenous, chimeric NR-Gal4 proteins. […] At the end of 24 hour incubation, total RNA was isolated using TriZol reagent (Invitrogen). The isolated RNA is then reverse-transcribed using oligo(dT) primer and Mo-MLV reverse transcriptase (Invitrogen) with DNAse I (Ambion) treatment for 30 min. The one-tenth of the produced cDNA was amplified by PCR using Taq DNA polymerase (Invitrogen) and two reporter sequence-specific primers. The PCR products were fluorescently labeled by primer extension with 6-arboxyfluorescein (6-FAM) 5'-labeled reporter sequence-specific primer (2 min at 95 C, 20 s at 68 C and 10 min at 72 C) and these products were digested with 5U of HpaI (New England Biolabs) for 2h at 37 C. The fragments were purified using Qiaquick PCR columns (Qiagen), analyzed on an ABI 3130xL genetic analyzer (Applied Biosystems) with peak positions identified by using a set of X-rhodamine (ROX)-labeled MapMarker1000 molecular weight standards (BioVentures). The raw capillary electrophoresis data was processed using Attagraph software (Attagene).

Row | Structure (SMILES) | outcome | AC50
1 | CC(C)=CCCC(C)=CC(=O)O | inactive | –
2 | NNC(=O)OCc1ccccc1 | inactive | –
3 | CC(C)N1C(=O)c2ccccc2C1=O | inactive | –
4 | CC(C)CCCC(C)(C)O | inactive | –
5 | CC1=CCC(=C(C)C)CC1 | inactive | –
6 | CCC(C)(C)C1CCC(=O)CC1 | inactive | –
7 | NC(=O)NC(N)=O | inactive | –
8 | CNC(=C[N+](=O)[O-])NCCSCc1ccc(CN(C)C)o1 | inactive | –
9 | CC(C)(C)c1cccc(O)c1 | inactive | –
10 | CC(C)(O)CCc1ccccc1 | inactive | –
11 | O=C1OC2(c3ccc(O)cc3Oc3cc(O)ccc32)c2ccccc21 | inactive | –
12 | CN(C)C(=O)Nc1ccccc1 | inactive | –
13 | CCO[Si](CCC#N)(OCC)OCC | inactive | –
14 | CC(C)C(=O)OCC=Cc1ccccc1 | inactive | –
15 | C=COCC1CCC(COC=C)CC1 (stereo not given) | inactive | –
16 | CC(=O)OCC=C(C)CCC=C(C)CCC=C(C)C | – | 157 µM (active)
17 | Cc1cc(O)c(C)c(C)c1O | inactive | –
18 | CCCCCCC(C)O (stereo not given) | inactive | –
19 | N=C1N=C(N)c2ccccc21 | inactive | –
20 | CN(C)C | inactive | –

Row | Structure (SMILES) | outcome | AC50
21 | CCCCCC#CC(=O)OC | inactive | –
22 | CC(CO)(CO)[N+](=O)[O-] | inactive | –
23 | NC(=O)c1c(Cl)cccc1Cl | inactive | –
24 | CCCCCCCCOC(C)=O | inactive | –
25 | C=C(C)C(N)=O | inactive | –
26 | Cc1ccncc1 | inactive | –
27 | CC1=CCC(C(C)(C)O)CC1 (stereo not given) | inactive | –
28 | [O-]/[N+](=N\O)c1ccccc1 | inactive | –
29 | CC12CCC(C1)C(C)(C)C2O (stereo not given) | inactive | –
30 | CCCCCCCCCOS(=O)(=O)O | inactive | –
31 | CN(C)c1ccc(C=O)cc1 | inactive | –
32 | CC=CC(=O)C1=C(C)C=CCC1(C)C | inactive | –
33 | COc1ccc2[nH]cc(CCNC(C)=O)c2c1 | inactive | –
34 | CC1=CC(O)CC(C)(C)C1 (stereo not given) | inactive | –
35 | CC(C)COC(=O)c1ccccc1O | inactive | –
36 | CC(=N[Si](C)(C)C)O[Si](C)(C)C | inactive | –
37 | CC1=CC[C@@H](C(C)(C)O)CC1 | inactive | –
38 | CC1(C)CC(=O)CC(C)(C)N1 | inactive | –
39 | c1ccc(Sc2ccccc2)cc1 | inactive | –
40 | COc1ccccc1NC(=O)CC(C)=O | inactive | –
